We go through 27 compounds from PubChem BioAssay (Tox21).

Records with an inconclusive call do not appear. Values without a mark were called inactive. Active and inactive are the calls of the source. Unless noted, the call rests on the fitted dose curve; in most records, active means well fitted curve in the direction sought with a large enough effect in the repeat runs; inconclusive means weak or mixed curves; inactive means no such curve, though single readings can be large; an effect the other way counts as inactive or inconclusive.

Test [1] can be described thus: qHTS RealTime-Glo MT Cell Viability Assay in HEK293 cells - 24 hour (AID 1224886). Further: nearly all actives have a fitted effect of over 50% in size. Further: potency means the concentration at half of the fitted maximal effect. The essentials: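 Reads taken at 0, 8, 16, 24, 32 and 40 h from the same wells. HEK293 cells (600/well) carried RealTime-Glo reagents from seeding, with compound added after a 5 h settle at 37 C.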
For orientation: Quantitative high-throughput screening tests each substance at several concentrations.

Test [2] in a line: qHTS RealTime-Glo MT Cell Viability Assay in HEK293 cells - 8 hour (AID 1224887). Further: top concentration of the series differs between compounds; nearly all actives have a fitted effect of over 50% in size. The essentials: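 Kinetic, non-lysing viability readout. Seed HEK293 (600/well) with reagent, incubate 5 h at 37 C/5% CO2, pin 23 nL compound in DMSO, incubate at 37 C, read luminescence at 0, 8, 16, 24, 32, 40 h.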
The nature of test [3]: A CellTox Green Cytotoxicity Assay to monitor cytotoxicity in HEK293 cells - 16 hour (AID 1224888). Further: nearly all actives have a fitted effect of over 35% in size. The essentials:
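Real-time, in one plate: 600 HEK293 cells/well with dead-cell DNA dye, pinned compound after 5 h, 37 C incubation over 40 h; viable cells give no appreciable fluorescence.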

Test [4] can be described thus: qHTS RealTime-Glo MT Cell Viability Assay in HepG2 cells - 0 hour (AID 1224889). Further: nearly all actives have a fitted effect of over 50% in size. The essentials: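 HepG2 suspension premixed with RealTime-Glo reagents is plated at 600 cells per well and left 5 h at 37 C/5% CO2. Compounds in DMSO then go in, and bioluminescence reflecting viable cell number is recorded over 40 h.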
Test [5] can be described thus: A CellTox Green Cytotoxicity Assay to monitor cytotoxicity in HepG2 cells - 8 hour (AID 1224890). Further: nearly all actives have a fitted effect of over 45% in size. Further: potency means the concentration at half of the fitted maximal effect. An outline of the steps:
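Cytotoxicity was tracked as dead-cell DNA fluorescence in HepG2 cells treated with test compounds at 37 C; each time-point value comes from one kinetic series spanning 0, 8, 16, 24, 32 and 40 h.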

Test [6] is described as follows: qHTS assay to identify small molecule antagonists of the estrogen receptor alpha (ER-alpha) signaling pathway using the BG1 cell line in the presence of 0.1 nM 17-beta-estradiol - cell viability counter screen (AID 1259241). Further: nearly all actives have a fitted effect of over 40% in size. An outline of the steps: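 VM7Luc4E2 cells (endogenous full-length ER-alpha, 4xERE-luciferase), cultured 5 days in charcoal-stripped serum, exposed to compounds with 0.1 nM 17beta-estradiol (final) for 22 hr at 37C. Viability read in same wells as live-cell protease fluorescence after 30 min.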

A short description of test [7]: qHTS assay to identify small molecule antagonists of the androgen receptor (AR) signaling pathway using the MDA cell line in the presence of 0.5 nM R1881 - cell viability counter screen (AID 1259242). Further: nearly all actives have a fitted effect of over 45% in size. The essentials:
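Cells seeded at 3,000/well and allowed 5 hr at 37C, 0% CO2 before compound transfer and R1881 (0.5 nM final) addition; 16 hr later, live-cell protease fluorescence indicated cytotoxicity.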

In test [8] the target is Estrogen receptor (Homo sapiens) (UniProt P03372). The experiment in a line: qHTS assay to identify small molecule antagonists of the estrogen receptor alpha (ER-alpha) signaling pathway using the BG1 cell line in the presence of 0.1 nM 17-beta-estradiol (AID 1259244). Further: nearly all actives have a fitted effect of over 50% in size. The essentials:
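Luciferase signal from VM7Luc4E2 ERE-reporter cells, co-dosed with test compound and 0.1 nM final 17beta-estradiol for 22 h, read with ONE-Glo.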

The nature of test [9]: qHTS assay to identify small molecule HDAC inhibitors (AID 1259364).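 Further: wild-type HCT-116 cells with endogenous class I/II HDAC activity; top concentration of the series differs between compounds; nearly all actives have a fitted effect of over 45% in size.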 The essentials:
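HCT-116 wt cells, 1,500/well, overnight attach. Compounds (DMSO) 2 h, 37 °C. HDAC-Glo I/II, 30 min RT. Luminescence.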

A short description of test [10]: qHTS assay to identify small molecule phospholipidosis (PLD) inducers (AID 1259344; active means well fitted curve in the direction sought with a large enough effect; an effect the other way counts as inactive or inconclusive). The essentials: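 Cells (HepG2, 900 per well) attach for 4 h, receive LipidTOX Red and compound together, incubate 24 h at 37 C, are fixed 30 min with paraformaldehyde/Hoechst, then imaged at one site per well.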
On the % scale 0 is the no-effect control and ±100 the full control effect.

Sequence of Estrogen receptor (Homo sapiens) (P03372 whole entry, looked up): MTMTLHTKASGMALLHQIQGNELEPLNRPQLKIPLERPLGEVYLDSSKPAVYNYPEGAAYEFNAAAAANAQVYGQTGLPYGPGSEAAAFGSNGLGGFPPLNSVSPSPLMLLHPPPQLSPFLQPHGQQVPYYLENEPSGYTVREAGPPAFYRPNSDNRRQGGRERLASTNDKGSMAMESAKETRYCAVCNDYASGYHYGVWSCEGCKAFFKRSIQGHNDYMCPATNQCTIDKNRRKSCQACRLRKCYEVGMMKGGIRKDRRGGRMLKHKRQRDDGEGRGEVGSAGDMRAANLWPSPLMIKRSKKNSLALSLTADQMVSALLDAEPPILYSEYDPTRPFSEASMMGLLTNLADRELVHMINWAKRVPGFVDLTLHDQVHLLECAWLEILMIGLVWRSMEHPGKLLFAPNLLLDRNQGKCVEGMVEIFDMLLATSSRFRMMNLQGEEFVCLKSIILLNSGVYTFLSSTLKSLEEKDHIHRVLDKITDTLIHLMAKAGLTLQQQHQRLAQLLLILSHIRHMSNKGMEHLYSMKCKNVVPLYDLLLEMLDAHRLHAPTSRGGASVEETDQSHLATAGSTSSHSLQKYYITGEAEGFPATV

In the case of `C=C[Si](C)(C)O[Si](C)(C)C=C`, the Potency entry in test [1], in [2], in [3], in test [4], in test [5] and in test [6] was “inactive” in each case. Besides, the Potency entry in test [7], in test [8] and in [9] was “inactive” each time.

For the compound `O=C1c2ccccc2-c2ccccc21`, the Potency result in test [1], in test [2], in test [3], in [4], in test [5] and in test [6] was “inactive” each time. Also, the Potency entry in [7] and in test [9] was “inactive” throughout.

With `CCN(CCC#N)c1ccccc1`, the Potency result in test [1], in test [2], in [3], in test [4], in test [5] and in test [6] was “inactive” in each case. Moreover, the Potency result in test [7], in test [8] and in test [9] was “inactive” throughout.

With `CC(C)CCCC(C)CC=O` (centres undefined), the Potency entry in test [1], in test [2], in [3], in test [4], in [6] and in [7] was “inactive” each time. Also, the Potency result in [8] and in test [9] was “inactive” in each case. In addition, the Potency in [5] is 21.9 µM (active).

`C=CCOc1cc(Cl)ccc1C(=O)NCCN(CC)CC`: the Potency result in test [1], in test [2], in [3], in test [4], in test [5] and in test [6] was “inactive” throughout. Further, the Potency entry in test [7] and in test [9] was “inactive” each time.

Turning to `CCOC(=O)OCC/C(SC(=O)OCC)=C(\C)N(C=O)Cc1cnc(C)nc1N`, the Potency result in [1], in [2], in test [3], in test [4], in [5] and in test [6] was “inactive” each time. Moreover, the Potency result in [7] and in [9] was “inactive” throughout. In addition, the PLD induction in test [10] was 2.13% [at 1.53 µM].

With `C[C@H](CCC(=O)NCC(=O)O)[C@H]1CC[C@H]2[C@@H]3[C@H](O)C[C@@H]4C[C@H](O)CC[C@]4(C)[C@H]3C[C@H](O)[C@]12C`, the Potency in test [1] is 13.4 µM (active). Besides, the Potency entry in test [2], in test [3], in test [4], in test [5], in [6] and in test [7] was “inactive” throughout. Also, in [9], the Potency entry was “inactive”.

Take `C[C@H]1O[C@H](O[C@H]2[C@H](O)[C@@H](O)[C@@H](O[C@H]3[C@H](O)[C@@H](O)[C@H](O)O[C@@H]3CO)O[C@@H]2CO)[C@H](O)[C@@H](O)[C@@H]1N[C@H]1C=C(CO)[C@@H](O)[C@H](O)[C@H]1O`: the Potency entry in test [1], in [2], in test [3], in [4], in [5] and in [6] was “inactive” throughout. Moreover, the Potency entry in test [7] and in test [9] was “inactive” throughout. In addition, in test [10], the call was inactive.

For the compound `Cc1cccc(NC(=S)N(C)C)c1`, the Potency entry in [1], in [2], in test [3], in test [4], in [5] and in test [6] was “inactive” throughout. The Potency result in test [7] and in test [9] was “inactive” throughout.

Turning to `CCCCCC(=O)OCC`, the Potency entry in test [1], in [2], in test [3], in test [4], in test [5] and in test [6] was “inactive” in each case. The Potency entry in [7], in [8] and in test [9] was “inactive” in each case.

`C[Si]1(C)N[Si](C)(C)N[Si](C)(C)N1`: the Potency result in test [1], in test [2], in test [3], in test [4], in test [5] and in test [6] was “inactive” in each case. Besides, the Potency result in test [7], in test [8] and in test [9] was “inactive” in each case.

For `CO/N=C(/C(=O)N[C@@H]1C(=O)N2C(C(=O)O)=C(Cn3nnc(C)n3)CS[C@H]12)c1csc(N)n1`, the Potency entry in [1], in [2], in test [3], in test [4], in test [5] and in [6] was “inactive” in each case. For the same compound, the Potency result in test [7] and in [9] was “inactive” throughout. The outcome in test [10] was inactive.

For the compound `CCCCCCCC[Si](OCC)(OCC)OCC`, the Potency entry in test [1], in test [2], in [3], in test [4], in test [5] and in test [6] was “inactive” each time. Further, the Potency result in test [7] and in [9] was “inactive” each time.

Consider `O=C(O)C(=O)Nc1cccc(-c2nn[nH]n2)c1`, for which the Potency entry in test [1], in [2], in [3], in test [4], in test [5] and in test [6] was “inactive” throughout. The Potency entry in test [7] and in test [9] was “inactive” each time. The outcome in test [10] was inactive.

For `O=C(c1ccc2c(c1)C(=O)OC2=O)c1ccc2c(c1)C(=O)OC2=O`, the Potency entry in test [1], in test [2], in [3], in test [4], in test [5] and in test [6] was “inactive” throughout. The Potency entry in [7] and in [9] was “inactive” each time.

Turning to `C1CCN2C[C@@H]3C[C@@H](CN4CCCC[C@@H]34)[C@H]2C1`, the Potency result in test [1], in test [2], in test [3], in test [4], in [5] and in test [6] was “inactive” in each case. The Potency entry in test [7] and in test [9] was “inactive” throughout. Also, in test [10], the compound was called inactive.

With `CCc1nccnc1C`, the Potency result in [1], in [2], in test [3], in [4], in test [5] and in test [6] was “inactive” throughout. Also, the Potency entry in test [7], in test [8] and in test [9] was “inactive” throughout.

For `CC1(N)CCC(C(C)(C)N)CC1` (centres undefined), the Potency result in test [1], in test [2], in test [3], in [4], in test [5] and in test [6] was “inactive” each time. Moreover, the Potency entry in [7] and in test [9] was “inactive” throughout.

With `CN(C)CCOCCN(C)CCO`, the Potency entry in test [1], in [2], in [3], in test [4], in test [5] and in [6] was “inactive” throughout. Further, the Potency entry in test [7], in [8] and in test [9] was “inactive” in each case.

`C=CCOc1c(Br)cc(C(C)(C)c2cc(Br)c(OCC=C)c(Br)c2)cc1Br`: the Potency result in test [1], in [2], in [3], in test [4], in test [5] and in test [6] was “inactive” throughout. In addition, the Potency entry in test [7], in test [8] and in test [9] was “inactive” in each case.

In the case of `Cc1ccccc1N1CCN(CCc2nnc3n2CCCC3)CC1`, the Potency result in [1], in [2], in test [3], in test [4], in test [5] and in test [6] was “inactive” each time. The Potency result in [7] and in [9] was “inactive” in each case. Besides, in test [10], the outcome was inactive.

`CCCCC(CC)COC(=O)c1ccccc1` (centres undefined): the Potency result in test [1], in test [2], in test [3], in test [4], in test [5] and in [6] was “inactive” each time. Further, the Potency entry in test [7], in [8] and in test [9] was “inactive” throughout.

Turning to `O=S(=O)(O)SSS(=O)(=O)O`, the Potency result in test [1], in [2], in test [3], in [4], in [5] and in [6] was “inactive” in each case. The Potency result in test [7] and in test [9] was “inactive” throughout.

In the case of `COCCOCCOCCOC`, the Potency result in test [1], in test [2], in test [3], in test [4], in [5] and in [6] was “inactive” throughout. The Potency entry in [7] and in test [9] was “inactive” each time.

On to `CC(=O)Nc1ccc(C)cc1`, for which the Potency result in test [1], in test [2], in test [3], in test [4], in [5] and in test [6] was “inactive” each time. Also, the Potency entry in [7], in test [8] and in test [9] was “inactive” throughout.

With `CN[C@@H]1[C@@H](O)[C@@H](O[C@@H]2[C@H](O)[C@H](O[C@H]3OC(CN)=CC[C@H]3N)[C@@H](N)C[C@H]2N)OCC1(C)O` (some centres undefined), the Potency result in test [1], in test [2], in test [3], in [4], in [5] and in test [6] was “inactive” throughout. Moreover, the Potency result in test [7] and in [9] was “inactive” throughout. Also, in test [10], the outcome was inactive.

As for `O=c1[nH]c(=O)c2ccccc2o1`, the Potency result in test [1], in test [2], in [3], in [4], in test [5] and in test [6] was “inactive” each time. The Potency result in [7] and in test [9] was “inactive” in each case. The outcome in test [10] was inactive.
